{"source": "PubChem BioAssay (Tox21)", "note": "Results filed as inconclusive are left out. A call without a number means that no potency is given here. A number with no mark means an inactive call. Active and inactive are the calls of the source. Calls come from the whole dose curve; as a rule, active = well fitted inhibition curve with a large enough effect in the repeat runs; inconclusive = weak or mixed curves; inactive = no such curve, though single readings can be large or run the other way. Potency is the fitted concentration of half-maximal effect.", "data": [{"biological_target": "Cytochrome P450 3A4 (Homo sapiens) (UniProt P08684)", "sequence (P08684 whole entry, looked up)": "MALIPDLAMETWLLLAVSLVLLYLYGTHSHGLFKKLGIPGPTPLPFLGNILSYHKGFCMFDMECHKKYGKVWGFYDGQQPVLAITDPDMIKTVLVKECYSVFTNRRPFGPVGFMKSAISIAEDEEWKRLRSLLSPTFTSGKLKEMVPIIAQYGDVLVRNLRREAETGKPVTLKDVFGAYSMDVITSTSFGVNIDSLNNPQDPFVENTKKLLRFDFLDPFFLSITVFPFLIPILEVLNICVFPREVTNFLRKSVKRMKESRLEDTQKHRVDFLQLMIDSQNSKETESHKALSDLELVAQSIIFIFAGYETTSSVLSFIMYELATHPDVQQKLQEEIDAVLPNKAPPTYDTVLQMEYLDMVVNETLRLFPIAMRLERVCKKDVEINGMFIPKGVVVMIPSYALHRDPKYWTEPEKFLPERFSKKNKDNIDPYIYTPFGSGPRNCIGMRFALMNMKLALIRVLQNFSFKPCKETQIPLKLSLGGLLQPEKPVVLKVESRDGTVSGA", "experiment": "Cytochrome P450 Family 3 Subfamily A Member 4 (CYP3A4) small molecule antagonists: luciferase reporter qHTS assay (AID 1671201); note: nearly all actives have a fitted effect of over 50% in size", "settings": "P450-Glo CYP3A4 enzyme, luciferin luminescence, 1 h; series mostly up to 115 µM", "method_in_brief": "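Enzyme and proluciferin substrate are mixed with test chemicals for 10 min, then NADPH regeneration system drives turnover for 1 h at room temperature. A detection reagent halts the reaction; luminescence after 20 min gives relative activity.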", "values": [{"molecule": "Cc1cc(C)c(NC(=O)CN(CC(=O)O)CC(=O)O)c(C)c1Br", "Potency": "inactive"}, {"molecule": "OCC(O)[C@@H](O)[C@H](O)[C@H](O)CO[C@H]1O[C@H](CO)[C@@H](O)[C@H](O)[C@H]1O", "note": "(stereo not given in full)", "Potency": "inactive"}, {"molecule": "NC(=O)Nc1nc2ccccc2[nH]1", "Potency": "inactive"}, {"molecule": "CC(C=O)Cc1ccc(C(C)C)cc1", "note": "(stereo not given)", "Potency": "inactive"}, {"molecule": "C1=C\\CC/C=C\\CC/C=C\\CC/1", "Potency": "inactive"}, {"molecule": "CCCCCCCCCCCCCCCCCC(=O)OCCCCCCCCCCCCCC(C)C", "Potency": "inactive"}, {"molecule": "CC(=O)N[C@@H](CCC(N)=O)C(=O)O", "Potency": "inactive"}, {"molecule": "Cc1ccc(Nc2ccc(O)c3c2C(=O)c2ccccc2C3=O)cc1", "Potency": "inactive"}, {"molecule": "c1ccc(CCCc2ccccn2)cc1", "Potency": "inactive"}, {"molecule": "CC1=CCC2C(C1)C2(C)C", "note": "(stereo not given)", "Potency": "15.9 µM (active)"}, {"molecule": "CC(C)COC(=O)C(C)C", "Potency": "inactive"}, {"molecule": "C=CCOc1nc(OCC=C)nc(OCC=C)n1", "Potency": "12.6 µM (active)"}, {"molecule": "Cc1ccccc1Br", "Potency": "inactive"}, {"molecule": "C#CC(O)CCCCC", "note": "(stereo not given)", "Potency": "inactive"}, {"molecule": "CC/C=C\\CCCCO", "Potency": "inactive"}, {"molecule": "CCCCCCOC(=O)c1ccccc1O", "Potency": "inactive"}, {"molecule": "C1C2OC2C2C1C1CC2C2OC12", "note": "(stereo not given)", "Potency": "inactive"}, {"molecule": "N#CC1(O)CCCCC1", "Potency": "inactive"}, {"molecule": "Cc1c(C)n(CCN(C)C)c2ccc(C(=O)OCCN(C)C)cc12", "Potency": "inactive"}, {"molecule": "C=CC(=O)N1CCOCC1", "Potency": "inactive"}, {"molecule": "CC(C)(O)c1ccccc1", "Potency": "inactive"}, {"molecule": "OC1OC[C@@H](O)[C@H](O)[C@H]1O", "note": "(stereo not given in full)", "Potency": "inactive"}, {"molecule": "C=C(C)C(=O)OCCC(C)OC(=O)C(=C)C", "note": "(stereo not given)", "Potency": "inactive"}, {"molecule": "Cc1cc(C)cc(OCC2CNC(=O)O2)c1", "note": "(stereo not given)", "Potency": "inactive"}, {"molecule": "C1CCCCCCCCCCC1", "activity change, negative = inhibition": "3.28% [at 23.6 µM]"}, {"molecule": "CCCc1ccccc1O", "Potency": "inactive"}, {"molecule": "O=C(O)c1ccccc1-c1ccc(C(F)(F)F)cc1", "Potency": "inactive"}, {"molecule": "CC(C)(C)N(CCO)CCO", "Potency": "inactive"}, {"molecule": "CC(C)=CCC/C(C)=C/C(=O)O", "Potency": "inactive"}, {"molecule": "CCN1CCCC1CNC(=O)c1cc(S(N)(=O)=O)ccc1OC", "note": "(stereo not given)", "Potency": "inactive"}, {"molecule": "Nc1cc(N)cc(C(=O)O)c1", "Potency": "inactive"}, {"molecule": "CNc1ncnc2nc[nH]c12", "Potency": "inactive"}, {"molecule": "CC(C)=CC(=O)O", "Potency": "inactive"}, {"molecule": "CCCCCCC(CCCCCCCCCCC(=O)OCC(COC(C)=O)OC(C)=O)OC(C)=O", "note": "(stereo not given)", "Potency": "inactive"}, {"molecule": "C1COCCO1", "Potency": "inactive"}]}]}
